FBPA Giardia inh = qHTS Assay for Inhibitors of Fructose-1,6-bisphosphate Aldolase from Giardia Lamblia; A8B2U2; purified Giardia FBPA; Potency, µM (top dose mostly 59.6 µM), without a hit: top-dose activity, negative = inhibition, most hits filed as inhibitors; hit rate 0.71% among 290,000; note: potency is the fitted concentration of half-maximal effect; nearly all actives have a fitted effect of over 55% in size
Target sequence (A8B2U2 whole entry, looked up): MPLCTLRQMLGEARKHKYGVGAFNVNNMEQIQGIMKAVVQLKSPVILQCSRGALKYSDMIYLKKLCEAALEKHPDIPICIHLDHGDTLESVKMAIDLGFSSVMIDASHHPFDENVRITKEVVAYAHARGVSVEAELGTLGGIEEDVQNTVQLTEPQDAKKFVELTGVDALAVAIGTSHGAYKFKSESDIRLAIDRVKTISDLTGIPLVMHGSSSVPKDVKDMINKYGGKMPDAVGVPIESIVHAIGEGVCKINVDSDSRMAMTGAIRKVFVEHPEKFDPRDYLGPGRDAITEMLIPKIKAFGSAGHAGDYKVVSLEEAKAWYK
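40 nM FBPA preincubated 10 min at RT with compound (up to 57.5 uM final), then substrate plus GAPDH/TPI/NAD/arsenate coupling and diaphorase/resazurin added. Fluorescence read after 20 min at RT, 525/598 nm.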
HCV inh = qHTS Assay for Inhibitors of Hepatitis C Virus (HCV); AID 651820, 2012; Huh7.5.1 HCVcc-Cre infection, luciferase reporter, 44 h; Potency, µM (highest dose often 41.8 µM), for inactives: at the highest dose activity change, negative = inhibition, most hits filed as inhibitors; hit rate 3.4% among 340,000; note: potency is the fitted concentration of half-maximal effect
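Seed cells (1,000/well) for 4 h; treat with compound and infect with HCVcc-Cre, moi about 0.5. Incubate 44 h, then detect luciferase activity.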
FMDV inh = High Throughput Screening for Foot and Mouth Disease Virus Antivirals | FMDV antiviral cell-based qHTS | Potency, µM (highest dose often 57.9 µM), for inactives: at the highest dose activity change, negative = inhibition, most hits filed as inhibitors | hit rate 1.2% among 410,000 | AID 1159524, 2015; calls by dose curve; tested in HEK293T cells; note: read-out not given here; potency is the fitted concentration of half-maximal effect; nearly all actives have a fitted effect of over 45% in size
LASV entry inh = qHTS for Inhibitors of binding or entry into cells for Lassa Virus | Lassa virus pseudotype entry inhibition, cell reporter | Potency, µM (top dose mostly 37.9 µM), inactives show top-dose activity change, negative = inhibition, actives largely listed as inhibitors | AID 540256, 2011 | hit rate 1.2% among 300,000; calls by dose curve; tested in HEK293 cells; note: potency is the fitted concentration of half-maximal effect; nearly all actives have a fitted effect of over 50% in size
Marburg entry inh = qHTS for inhibitors of binding or entry into cells for Marburg Virus | Marburg virus pseudotyped entry inhibition, cell reporter | Potency, µM (top dose mostly 37.8 µM), without a hit: at the highest dose activity change, negative = inhibition, usual class: inhibitors | hit rate 1.8% among 300,000 | AID 540276, 2011; calls by dose curve; tested in HEK293 cells; note: potency is the fitted concentration of half-maximal effect
HCMV antiviral = qHTS Assay for inhibitors of the human cytomegalovirus (HCMV). HFF cells, HCMV-luciferase reporter, 72 h; hits give low values. activity change, negative = inhibition, % at 57.5 µM. hit rate 4.5% among 410,000. AID 1259415, 2018; in the data active = activity change below about -60%; inconclusive = no clear call, values can overlap the other calls; inactive = above about -39%
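After 16 h attachment at 37C, HFF cells received test compound and HCMV-luciferase (1 PFU/cell); reporter luminescence read 72 h later, data normalized against buffer-only and known inhibitor Salinomycin.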
* hit, by the source's call; u = inconclusive; x = no result given; ! = not confirmed by another sample; [ ] = dose if it differs, or a comment. The list is not random: actives were taken first. Their share in the collection is about 8.3%. Unless noted, calls come from the whole dose curve; as a rule, active = well fitted curve in the direction sought with a large enough effect; inconclusive = small, poorly fitted or top-dose-only effect, or another doubt; inactive = no such curve, though single readings can be large; an effect the other way counts as inactive or inconclusive. % is set by controls: 0 for no effect and ±100 for the full control effect.

SMILES | FBPA Giardia inh | HCV inh | FMDV inh | LASV entry inh | Marburg entry inh | HCMV antiviral
O=C(Nc1cccn(Cc2c(Cl)cccc2Cl)c1=O)C1CC1 | -10% | -9% | -16% | -19% | 8%[46.1 µM] | u
CC(C)N=C(NS(=O)(=O)c1ccccc1)C(Cl)(Cl)Cl | 8% | u | 0% | u | u | -98*
CCOC(=O)N1CCN(Cc2nc3cc(NC(=O)c4cccc(C)c4)ccc3n2C(C)C)CC1 | x | x | u | -4%[46.1 µM] | u | -94*
CCCCN(CC)CCNC(=O)c1cn(C)c(=O)c2c1c1ccccc1n2C | -2% | 7% | 3% | u | -35%[46.1 µM] | -62*!
CCN1CCN(C(=O)c2cc(-c3ccc(Cl)s3)nc3ccccc23)CC1 | -3% | -28% | 0% | x | x | -4
O=C(CSc1nnc(COc2cccc3cccnc23)o1)c1ccc(F)cc1 | 17% | 10µM* | x | u | -24% | -17
O=C(Nc1ccc2c(c1)OCCO2)c1cc2sccc2n1Cc1ccc(F)cc1 | -15% | u | -27% | -24% | -9% | -30
CCOC(=O)c1ccc(NC(=O)CSc2nc3cccnc3n2C)cc1 | -1% | u | 16µM* | -28% | u | -15
COc1ccc(C2CC(c3ccccc3)=NN2S(=O)(=O)c2ccccc2)c(OC)c1 (centres undefined) | -1% | 1% | -5% | 8% | -3% | -37
COc1ccccc1NS(=O)(=O)c1cccc(C(=O)NN)c1 | -3% | 18% | 3% | 0% | -9% | 46
CCC12C(=O)C(CC)(C(c3ccccc3)=C1c1ccccc1)[C@@H]1C(=O)N(c3ccc(C)cc3)C(=O)C12 (some centres undefined) | -4% | 9% | -23% | -4% | -21% | -9
Cc1ccc(S(=O)(=O)c2cc3cc(C(=O)Nc4ccc(C)cc4C)ccc3oc2=O)cc1 | x | x | u | 12%[46.1 µM] | -3%[46.1 µM] | 18
c1ccc(CCNc2nc(-c3ccccc3)cs2)cc1 | x | x | x | x | x | 48
CC1OC(Oc2c(-c3cc(O)c(O)c(O)c3)oc3cc(O)cc(O)c3c2=O)C(O)C(O)C1O (centres undefined) | 10µM* | 6% | -18% | x | x | u
CNC(=O)Oc1ccc2c(c1)[C@@]1(C)CCN(C)C1N2C (some centres undefined) | 6% | x | 6% | x | x | x
O=C(Cn1cnc2c(oc3ccccc32)c1=O)Nc1ccccc1C(F)(F)F | x | x | 11% | -15%[46.1 µM] | x | 17
Cc1sc2ncnc(N3CCC(C(=O)Nc4cc(C(F)(F)F)ccc4OCC(F)(F)F)CC3)c2c1C | x | 7.9µM* | u | x | x | 42
O=c1c(-c2ccc(Cl)cc2)nc2cnc(N3CCNCC3)nc2n1Cc1ccc(F)cc1 | 0% | x | -5% | x | x | x
Cn1c2ccccc2c2cnn(CC(=O)Nc3ccccc3C(F)(F)F)c(=O)c21 | x | x | 8% | u | 5%[46.1 µM] | 20
O=C(NCCN1Cc2ccccc2OC(c2ccsc2)C1)c1cncs1 (centres undefined) | x | x | -6% | x | x | x
O=C(NCc1nc2ccccc2n1Cc1ccccc1Cl)c1ccccc1 | x | x | -8% | -2%[46.1 µM] | u | -32
CCN(C(=O)CCS(=O)(=O)c1cc2[nH]c(=O)c(=O)[nH]c2cc1C)c1ccccc1 | x | x | 3% | 20%[46.1 µM] | x | 0
COc1ccc(-c2cc(=O)c3c(OC)c(OC)c(OC)cc3o2)cc1OC | -6% | x | x | x | x | x
COC(=O)C/C=C/[C@@H](C)[C@H](NC(=O)OCC(Cl)(Cl)Cl)c1ccc2ccccc2c1 | -4% | x | x | x | -18%[14.2 µM] | x
COc1ccc(/C=N/NC(=O)CCSc2nc3ccccc3s2)cc1OC | 4% | 10µM* | 0% | -6% | -15% | -7
SMILES | FBPA Giardia inh | HCV inh | FMDV inh | LASV entry inh | Marburg entry inh | HCMV antiviral
Cc1cc(-c2nn(-c3ccccc3F)cc2CN2CCN(c3ccncc3)CC2)c(C)s1 | 2% | u | -15% | u | 6.3µM* | -11
COc1ccc(C2=NOC(Cn3nc(-c4ccccc4)cc3C(=O)NCc3cccs3)C2)cc1 (centres undefined) | x | u | 40% | x | x | 47
O=C1C2C(c3ccccc3)CC=CC2[C@H](c2ccc(C(F)(F)F)cc2)N1Cc1ccccc1 (some centres undefined) | -11% | -18% | 0% | x | x | -85*
COc1ccccc1Nc1nn2c(=O)c3ccc(C(=O)NCc4cccnc4)cc3nc2s1 | -7% | x | x | x | x | x
O=C1N/C(=N/N=C/c2ccccc2O)SC1Cc1ccc(F)cc1 (centres undefined) | 3% | u | -5% | u | u | -66*
CCC(C)(C)n1nnnc1C(c1cc2ccc(OC)cc2[nH]c1=O)N1CCN(C2CCCCC2)CC1 (centres undefined) | -7% | u | -29% | 16% | 13µM* | -14
COc1ccc(NC(=O)N2CCCC3(CCN(S(=O)(=O)c4ccccc4)CC3)C2)cc1 | -18% | x | -1% | x | x | x
Cc1ccc(C(=O)C[n+]2ccc(Cc3ccccc3)cc2)cc1 | -3% | u | -17% | u | u | -88*
Cc1ccccc1Cn1c(C)c(CNCCCc2ccccc2)c(C(=O)O)c1C | x | x | -9% | u | -32%[46.1 µM] | 12
CCOC(=O)C1NNN2C3CCCCC3C(N3CCN(C4CCCCC4)CC3)NC12 (centres undefined) | x | x | x | x | 5%[46.1 µM] | x
COc1ccc(C(=O)/C=C/c2ccccc2)c(O)c1 | 1% | u | -1% | x | x | -106*
O=C(c1cc(-c2ccc(Cl)cc2Cl)on1)N1CCCCCC1 | 11% | 6% | u | u | u | 60
COc1ccc(-c2c([C@H]3[C@H]4C=CC[C@@H](C)[C@@H]4C(=O)N3Cc3ccccc3)ccc3ccccc23)cc1OC | 0% | u | u | x | x | -84*
CC(NNC(=S)N1CCN(c2ccccn2)CC1)c1nccc2ccccc12 (centres undefined) | x | u | 0% | u | u | -98*
COc1ccc(N2CCN(Cc3nc4c(c(=O)n(C)c(=O)n4C)n3C(C)C)CC2)cc1 | x | x | u | -1%[46.1 µM] | x | -14
Cc1cc(C)cc(NC(=O)Cn2c(C)cc(C)c(C#N)c2=O)c1 | x | x | -23% | 9%[46.1 µM] | x | 30
CC1CCCc2cc(OS(=O)(=O)C(F)(F)F)ccc2OC(=O)CC1 (centres undefined) | x | x | x | x | x | -5
Fc1ccc(CN(Cc2ccccc2)C(c2cccs2)c2nnnn2C2CCCCC2)cc1 (centres undefined) | -1% | u | 7% | u | u | -77*
CCN(C(=O)c1cnc(N2CCN(c3ncccn3)CC2)c2ccccc12)c1cccc(Cl)c1 | -17% | u | 20µM* | u | u | -85*
CC[C@H](C)[C@H](NC(=O)[C@H](CO)NC(=O)[C@H](CC(C)C)NC(=O)[C@H](CO)NC(=O)[C@@H]1CCCN1C(=O)[C@H](CC(N)=O)NC(=O)[C@@H](N)CC(=O)O)C(=O)N[C@@H](CC(=O)O)C(=O)N[C@@H](CC(C)C)C(=O)N[C@H](C(=O)N[C@@H](Cc1ccccc1)C(=O)N[C@@H](Cc1cnc[nH]1)C(=O)N[C@@H](CC(C)C)C(=O)N[C@@H](CC(C)C)C(=O)N[C@@H](CCCNC(=N)N)C(=O)N[C@H](C(=O)N[C@@H](CC(C)C)C(=O)N[C@@H](CC(C)C)C(=O)N[C@@H](CCC(=O)O)C(=O)N[C@@H](CC(C)C)C(=O)N[C@@H](C)C(=O)N[C@@H](CCCNC(=N)N)C(=O)N[C@H](C(=O)N[C@@H](CCC(N)=O)C(=O)N[C@@H](CO)C(=O)N[C@@H](CCC(N)=O)C(=O)N[C@@H](CCCNC(=N)N)C(=O)N[C@@H](CCC(=O)O)C(=O)N[C@@H](CCCNC(=N)N)C(=O)N[C@@H](C)C(=O)N[C@@H](CCC(=O)O)C(=O)N[C@@H](CCC(N)=O)C(=O)N[C@@H](CC(N)=O)C(=O)N[C@@H](CCCNC(=N)N)C(=O)N[C@H](C(=O)N[C@H](C(=O)N[C@@H](Cc1ccccc1)C(=O)N[C@@H](CC(=O)O)C(=O)N[C@@H](CO)C(=O)N[C@H](C(N)=O)C(C)C)[C@@H](C)CC)[C@@H](C)CC)[C@@H](C)O)[C@@H](C)O)[C@@H](C)O | 5% | x | x | x | x | x
Cc1ccc(S(=O)(=O)N(C)c2ccc(C(=O)NCC3CCCO3)cc2)cc1 (centres undefined) | -2% | 14% | 0% | -7% | 2% | -102*
Cc1cc(C(=O)COC(=O)c2ccccc2O)c(C)n1Cc1cccs1 | -5% | u | 28µM* | 0.33µM* | 0.82µM* | -103*
CCCCOc1ccc(C2c3c(oc4ccc(C)cc4c3=O)C(=O)N2CCCN(C)C)cc1OCC (centres undefined) | x | x | -20% | 3%[46.1 µM] | -3%[46.1 µM] | -21
COc1c(N2CCN[C@H](C)C2)c(F)cc2c(=O)c(C(=O)O)cn(C3CC3)c12 | 22% | 14% | -16% | x | x | x

Screening results as filed in PubChem.
